The supplement of paper PMC3334620
The full ranking holds about 33,000 sequences; the median of “E-score (-0.5 to 0.5)” is about -0.035, and the highest 2% start at about 0.35. Shown is part of a subset that was picked to be rich in the highest values.

Each sequence was assayed against T1, Pdr3 (UniProt P33200) (assay: PBM E-score (8-mer binding enrichment) (E-score (-0.5 to 0.5)); higher = stronger / more preferred TF binding). Details: protein concentration: 200 nM; construct: GST-full length.
T1 sequence: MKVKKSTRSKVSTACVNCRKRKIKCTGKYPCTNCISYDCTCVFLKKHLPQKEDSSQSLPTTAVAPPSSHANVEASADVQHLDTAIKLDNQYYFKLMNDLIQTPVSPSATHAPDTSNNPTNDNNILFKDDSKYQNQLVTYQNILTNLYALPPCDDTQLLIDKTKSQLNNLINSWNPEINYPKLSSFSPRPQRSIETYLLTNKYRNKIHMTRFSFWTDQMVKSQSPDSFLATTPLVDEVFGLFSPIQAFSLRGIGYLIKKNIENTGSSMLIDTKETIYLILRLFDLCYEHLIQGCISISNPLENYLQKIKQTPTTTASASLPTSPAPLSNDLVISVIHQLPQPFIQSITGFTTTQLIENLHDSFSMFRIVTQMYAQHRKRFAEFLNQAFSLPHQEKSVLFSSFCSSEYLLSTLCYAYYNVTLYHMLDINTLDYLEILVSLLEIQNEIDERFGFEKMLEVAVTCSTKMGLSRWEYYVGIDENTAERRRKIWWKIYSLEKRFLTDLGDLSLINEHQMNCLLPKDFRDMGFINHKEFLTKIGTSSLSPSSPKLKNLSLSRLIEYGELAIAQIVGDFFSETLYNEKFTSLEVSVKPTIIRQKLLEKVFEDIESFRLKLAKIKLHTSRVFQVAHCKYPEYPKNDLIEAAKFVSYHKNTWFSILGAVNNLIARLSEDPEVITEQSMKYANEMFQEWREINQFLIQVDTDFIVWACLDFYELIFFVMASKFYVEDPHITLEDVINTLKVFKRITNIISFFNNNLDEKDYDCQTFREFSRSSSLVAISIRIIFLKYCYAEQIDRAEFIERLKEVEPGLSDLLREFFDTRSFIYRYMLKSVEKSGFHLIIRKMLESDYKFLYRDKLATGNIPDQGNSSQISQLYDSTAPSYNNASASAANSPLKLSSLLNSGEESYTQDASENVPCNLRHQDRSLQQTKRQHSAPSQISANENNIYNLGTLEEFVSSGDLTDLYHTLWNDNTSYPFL
Description: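 Universal 'all 10-mer' protein binding microarrays (Agilent AMADID 015681) probed with GST-tagged S. cerevisiae TFs (full-length or DBD) made by in vitro transcription/translation (PURExpress), about 100-200 nM. Bound TF was detected with fluorescent anti-GST. Each ungapped 8-mer (which stands for itself and its reverse complement) is scored by the PBM enrichment score (E-score), a modified Wilcoxon-Mann-Whitney statistic from -0.5 to +0.5, computed with the Universal PBM Analysis Suite. Scale: above 0.35 generally sequence-specific binding.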

| Sequence | PBM E-score |
| --- | --- |
| GCTCGGAC | 0.297 |
| CGCCGTCC | 0.115 |
| ACGGCGGA | 0.314 |
| AGATTACA | -0.107 |
| CCGGATAA | 0.396 |
| AAGAGCAA | -0.123 |
| AAACTGGC | -0.0559 |
| ATATCCCA | 0.229 |
| ATGAGCTG | -0.0649 |
| CCGGGCCG | 0.399 |
| GCCACGGC | 0.0607 |
| CCGCGCGG | 0.473 |
| CAGGAAGG | -0.317 |
| GTTCCACA | 0.0178 |
| GTTCGGAA | 0.431 |
| CGGATACC | 0.31 |
| AAGCCTGT | 0.028 |
| AGCGCGGC | 0.107 |
| AGGAATTA | -0.091 |
| AACCGGAT | 0.316 |
| ACGGGATA | 0.38 |
| CAAATGCG | 0.0429 |
| AGATCCCC | 0.015 |
| CAACCGCC | 0.0754 |
| GACCCGAC | 0.21 |
| TACGGACA | 0.225 |

| Sequence | PBM E-score |
| --- | --- |
| CCCCCCAG | -0.372 |
| CAGCGGAA | 0.429 |
| AACGGCTT | 0.0106 |
| GAATAGGA | 0.0694 |
| ACCGGCAA | 0.185 |
| AGGGATTA | -0.132 |
| CATTTGTA | -0.0519 |
| AGGAAAGA | -0.167 |
| CCCCCGAG | -0.0658 |
| GGGATCCA | 0.222 |
| CACCCAGC | -0.0529 |
| AATTCCCT | -0.207 |
| ACTTTCCG | 0.417 |
| AGCACCAA | -0.0317 |
| ACCCGTAT | 0.0405 |
| AGTCGGAG | 0.134 |
| CTTCGGAA | 0.438 |
| CGCGAAAC | -0.00744 |
| CCGGCCCA | -0.0155 |
| AATTCCGT | 0.449 |
| ACTTACCG | 0.233 |
| CTCCGCGA | 0.258 |
| CGAACCGA | 0.15 |
| ACACCGAC | 0.0164 |
| CCCACCCC | 0.198 |
| ATCTTCCC | 0.268 |

| Sequence | PBM E-score |
| --- | --- |
| CACGGAGA | 0.372 |
| ATCTTCGA | -0.115 |
| CGAACGGA | 0.407 |
| CCCAAGAA | -0.0373 |
| AGTCTGCG | -0.259 |
| GGTTCTTA | -0.0791 |
| ATGGTTCA | 0.0467 |
| AGGTTCCA | -0.018 |
| ACCCTCAA | -0.158 |
| CCAATGCC | 0.0068 |
| CCCACGGA | 0.424 |
| AACACCCC | 0.0302 |
| CGGCCGGA | 0.396 |
| GGCACGGA | 0.314 |
| CTAATCTC | -0.0806 |
| AAGCTGTC | -0.208 |
| CTCCGGAG | 0.476 |
| AACGGGAC | 0.217 |
| CGCCTGGC | -0.0374 |
| CGGGAAGA | 0.391 |
| CCGTGGAC | 0.274 |
| AAGGAATG | 0.126 |
| CGCGGACA | 0.361 |
| CGTACCAC | -0.102 |
| CAGAATAG | -0.0833 |
| CTTCGGAC | 0.283 |

| Sequence | PBM E-score |
| --- | --- |
| TCGGAAGA | 0.359 |
| ACCGGAGA | 0.353 |
| GAGGAAAC | 0.053 |
| TCGGAGCA | 0.28 |
| CCGGGCCA | 0.346 |
| AATTCGCA | 0.255 |
| ATGCGGAG | 0.0777 |
| CGGATAAC | 0.333 |
| AAGTGTGT | -0.187 |
| TACCGGTA | 0.103 |
| CGCGGGGC | 0.304 |
| CCCCACGA | -0.0538 |
| AGTGCAAC | -0.107 |
| ATCTCTTA | -0.0707 |
| ACCCGGAC | 0.317 |
| CGAACTCC | 0.132 |
| ACGTCAGG | -0.326 |
| ACGGATCT | 0.271 |
| AATCCCGC | 0.333 |
| ACACAGTC | -0.0508 |
| CCGGGATA | 0.388 |
| CCGATCCG | 0.371 |
| AGGAAACG | -0.0809 |
| CTAGGAAG | -0.214 |
| CGTTCCGC | 0.453 |
| CTCCCGGC | 0.368 |

| Sequence | PBM E-score |
| --- | --- |
| AGCGGATC | 0.374 |
| CCGGACAG | 0.338 |
| CCGGAACG | 0.475 |
| GACCCGGA | 0.369 |
| GGGAAATA | 0.0401 |
| ACAAGGTG | -0.125 |
| GTTGCCTA | 0.0329 |
| CGAAAAAG | 0.159 |
| TCCCATCA | -0.209 |
| ATGTCTCA | -0.0576 |
| AAGCCGGC | 0.366 |
| GTTGTGAA | -0.142 |
| TGCGGAAA | 0.357 |
| CCTCCGCA | 0.00168 |
| AGGAACCC | 0.00054 |
| GTGGCGAA | 0.106 |
| CAAACCGA | -0.0979 |
| GCGGATCA | 0.296 |
| AAGGCTTG | -0.0886 |
| CGCCGGAC | 0.316 |
| GGGAAACC | 0.149 |
| CAGGAGAG | -0.174 |
| ACATCCCG | 0.415 |
| AGCGCGGA | 0.331 |
| CGGGTTCA | 0.304 |
| CTGAAGTC | 0.0005 |

| Sequence | PBM E-score |
| --- | --- |
| AGGAATAC | -0.2 |
| GTTCCGTA | 0.471 |
| ACACTAGT | -0.167 |
| CAGGGACA | 0.0593 |
| CTTGACTA | -0.119 |
| CATTTCCA | -0.0296 |
| GGGGAACA | -0.00834 |
| TCTCTACA | -0.249 |
| CTCGCCCA | -0.0292 |
| GCGCGGCA | 0.237 |
| AGCTGTTG | -0.0549 |
| GGATCCGA | 0.399 |
| ACACTTCC | 0.184 |
| GCCCCAGC | 0.0198 |
| CCCATCCA | 0.00501 |
| CGGTTCCC | 0.153 |
| CCGGAGAA | 0.385 |
| CCCCGGGC | 0.33 |
| AAGCCGGG | 0.262 |
| CCTACTCG | 0.101 |
| CCGCGGGC | 0.484 |
| ACAACCGC | 0.202 |
| GCACGGAC | 0.356 |
| TAGTCCCA | -0.187 |
| GTTTTAGA | -0.0726 |
| GTGCCGTA | 0.0678 |

| Sequence | PBM E-score |
| --- | --- |
| AACGGAAA | 0.464 |
| ACGCGGTC | 0.181 |
| TCTCGTAA | -0.0824 |
| TGGCGAAA | -0.0244 |
| ACCCGTGA | 0.0325 |
| GTAACCCA | 0.0499 |
| ATACTCGC | 0.162 |
| GAATCAGC | -0.124 |
| ATCGTTTG | 0.0176 |
| AAGGAAGG | -0.205 |
| ACCGGATA | 0.151 |
| CGAAGAAC | 0.119 |
| ACCGCGAG | -0.00369 |
| TAACGGTA | 0.0452 |
| ACCTTCCT | -0.244 |
| TATCGGAA | 0.419 |
| AAAGAGGA | -0.131 |
| CGGCATTA | 0.357 |
| GAGGAACC | 0.0227 |
| TATCCTGA | -0.107 |
